PubChem BioAssay (NCI)
The panel holds about 83,000 compounds, 20% with a hit somewhere; the sample as a whole holds those more often.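 Assay: single dose, 48 h. Readout: percent growth (0 = no net growth; negative = cell death). Active: <10.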 Active and inactive are the calls of the source.

Legend:
Test in all cases: NCI-60 one-dose screen, 48 h (100 = growth as untreated, 0 = no growth, -100 = all killed)
Conditions in all cases: 10 µM unless noted
NCI-H23 lung = system: NCI-H23 lung
NCI-H226 lung = system: NCI-H226 lung
NCI-H322M lung = system: NCI-H322M lung
HOP-62 NSCLC = system: HOP-62 NSCLC
NCI-H460 lung = system: NCI-H460 lung
HOP-92 NSCLC = system: HOP-92 NSCLC
NCI-H522 lung = system: NCI-H522 lung
A549/ATCC NSCLC = system: A549/ATCC NSCLC
786-0 renal = system: 786-0 renal
COLO 205 colon = system: COLO 205 colon

Measured: growth

COc1ccc2[nH]c(O)c(/C=c3/cc4c(c(-c5cc(OC)c(OC)c(OC)c5)n3)=Nc3ccccc3-4)c2c1
inactive: NCI-H23 lung 50.7% | NCI-H226 lung 67.1% | NCI-H322M lung 92.6% | HOP-62 NSCLC 86.2% | NCI-H460 lung 71.6% | HOP-92 NSCLC 39.8% | NCI-H522 lung 50.4% | A549/ATCC NSCLC 72.5% | 786-0 renal 67.1% | COLO 205 colon 59.4%

CC(C)(C)C(CCc1ccc(Cl)cc1)N1CCN(C2CCCCC2)CC1 (stereo not given)
inactive: NCI-H23 lung 47.5% | NCI-H226 lung 78.5% | NCI-H322M lung 82.8% | HOP-62 NSCLC 47.5% | NCI-H460 lung 25.2% | HOP-92 NSCLC 45.3% | NCI-H522 lung 41% | A549/ATCC NSCLC 24.9% | 786-0 renal 42.4% | COLO 205 colon 33.7%

CC1=C([Se]CC(OC(=O)CC[Se]c2ccccc2)C(=O)NCCCCCC(=O)OCc2ccccc2)C(=O)c2ccccc2C1=O (stereo not given)
inactive: NCI-H23 lung 10% | NCI-H226 lung 46% | NCI-H460 lung 21.6% | NCI-H522 lung 52.7% | A549/ATCC NSCLC 11.9% | 786-0 renal 58.2% | COLO 205 colon 105%
active: NCI-H322M lung 2.53% | HOP-62 NSCLC -15.1% | HOP-92 NSCLC -5.98%

NC(=S)Nc1cccc(O)c1
inactive: NCI-H23 lung 90.6% | NCI-H226 lung 96.9% | NCI-H322M lung 88.9% | HOP-62 NSCLC 89.8% | NCI-H460 lung 104% | HOP-92 NSCLC 98.9% | NCI-H522 lung 93.1% | A549/ATCC NSCLC 99.8% | 786-0 renal 100% | COLO 205 colon 129%

O=C(CCCCCCSc1nc(-c2ccccc2)cc(-c2ccc(Cl)cc2)n1)NO
active: NCI-H23 lung -17.7% | NCI-H226 lung 2.23% | HOP-62 NSCLC -9.16% | NCI-H460 lung 7.04% | HOP-92 NSCLC -7.58% | NCI-H522 lung -15.8% | A549/ATCC NSCLC -23% | 786-0 renal 1.46%
inactive: NCI-H322M lung 21.3% | COLO 205 colon 20.9%

O=C(NCCCNc1cc(-c2cn(-c3ccccc3)nc2-c2cccc(O)c2)ccn1)c1ccccc1
active: NCI-H522 lung 7.01% | 786-0 renal -29.8% | COLO 205 colon -60.3%
inactive: NCI-H23 lung 46% | NCI-H226 lung 54.9% | NCI-H322M lung 75.2% | HOP-62 NSCLC 47% | NCI-H460 lung 30.4% | HOP-92 NSCLC 49.8% | A549/ATCC NSCLC 21%

NC(N)=NN=C(c1ccccc1)c1ccccc1
active: COLO 205 colon -0.806%
inactive: NCI-H23 lung 17.8% | NCI-H226 lung 51.4% | NCI-H322M lung 45.5% | HOP-62 NSCLC 28.6% | NCI-H460 lung 14.4% | HOP-92 NSCLC 60.7% | NCI-H522 lung 28.2% | A549/ATCC NSCLC 50.8% | 786-0 renal 26.2%

Cc1c(Cl)cc(-n2c(=O)c3ccccc3c3ccccc3c2=O)cc1Cl
inactive: NCI-H23 lung 97.6% | NCI-H226 lung 108% | NCI-H322M lung 87.3% | HOP-62 NSCLC 92.6% | NCI-H460 lung 111% | HOP-92 NSCLC 98.4% | NCI-H522 lung 98.7% | A549/ATCC NSCLC 102% | 786-0 renal 98.6% | COLO 205 colon 98.2%

N#CC1=C(NC=O)Oc2c(ccc3ccccc23)C1c1ccccc1 (stereo not given)
active: NCI-H522 lung -2.8%
inactive: NCI-H23 lung 38.5% | NCI-H226 lung 62.6% | NCI-H322M lung 75.4% | HOP-62 NSCLC 21.1% | NCI-H460 lung 19.9% | HOP-92 NSCLC 42.6% | A549/ATCC NSCLC 36.3% | 786-0 renal 22% | COLO 205 colon 96.4%

OC(c1cccc(-n2ccc(C(F)(F)F)n2)c1)c1cnccc1NC1CCCCCC1 (stereo not given)
inactive: NCI-H23 lung 53.1% | NCI-H226 lung 67.3% | HOP-62 NSCLC 73.7% | NCI-H522 lung 43.9% | A549/ATCC NSCLC 50.2% | 786-0 renal 28.9%
active: NCI-H322M lung 6.47% | NCI-H460 lung -64.6% | HOP-92 NSCLC -5.13% | COLO 205 colon -47.2%

COc1ccc(/C=N/C2=C(C#N)C(c3ccc(OC)cc3)c3ccc4ccccc4c3O2)cc1 (stereo not given)
inactive: NCI-H23 lung 75.5% | NCI-H226 lung 74.5% | NCI-H322M lung 97.6% | HOP-62 NSCLC 67% | NCI-H460 lung 75.6% | HOP-92 NSCLC 70.3% | NCI-H522 lung 45.5% | A549/ATCC NSCLC 83.7% | 786-0 renal 95.1% | COLO 205 colon 102%

COc1ccccc1NC(=O)N/C(N)=N/c1nc2ccccc2s1
inactive: NCI-H23 lung 33% | NCI-H226 lung 63.4% | NCI-H322M lung 41.6% | HOP-62 NSCLC 32.7% | NCI-H460 lung 10.1% | HOP-92 NSCLC 62.1% | A549/ATCC NSCLC 25.1% | 786-0 renal 40.2%
active: NCI-H522 lung 4.23% | COLO 205 colon -3.41%

COc1ccc(C(=O)/C=C/c2c(C(F)(F)F)nc3sccn23)cc1OC
active: NCI-H460 lung -46.6%
inactive: NCI-H23 lung 22.7% | NCI-H226 lung 53.5% | NCI-H322M lung 34.6% | HOP-62 NSCLC 25% | HOP-92 NSCLC 78.2% | NCI-H522 lung 93.1% | A549/ATCC NSCLC 73.8% | 786-0 renal 32% | COLO 205 colon 27.3%

C[C@H]1[C@H]2[C@H]3CC[C@@H]4[C@@]5(C)C/C(=C/c6cccnc6)C(=O)C(C)(C)[C@@H]5CC[C@@]4(C)[C@]3(C)CC[C@]23CO[C@]1(C)[C@@H](C(=O)/C=C\c1cccnc1)C3
active: NCI-H23 lung -48.7% | NCI-H226 lung -13.5% | HOP-62 NSCLC -13.6% | NCI-H460 lung -45.3% | HOP-92 NSCLC -20% | NCI-H522 lung -34.4% | A549/ATCC NSCLC -24.6% | 786-0 renal -39% | COLO 205 colon -56.8%
inactive: NCI-H322M lung 46.4%

O=C(c1ccccc1)c1c(/C=C/c2ccc(Cl)cc2)nc2ccccc2c1/C=C/c1cccs1
inactive: NCI-H23 lung 102% | NCI-H226 lung 92.4% | NCI-H322M lung 89.4% | HOP-62 NSCLC 106% | NCI-H460 lung 107% | HOP-92 NSCLC 87.3% | NCI-H522 lung 88.6% | A549/ATCC NSCLC 92.9% | 786-0 renal 94.9% | COLO 205 colon 103%

Cc1nn(-c2ccccc2)c2nc3c(c(-c4ccc(Cl)cc4)c12)CNC1(CCSCC1)N3
inactive: NCI-H23 lung 97.4% | NCI-H226 lung 81.2% | NCI-H322M lung 100% | HOP-62 NSCLC 93.6% | NCI-H460 lung 99.6% | HOP-92 NSCLC 74.1% | NCI-H522 lung 110% | A549/ATCC NSCLC 87% | 786-0 renal 105% | COLO 205 colon 94.5%

COc1cccc(-c2nn(-c3ccccc3)cc2-c2ccnc(NCCCNC(=O)c3ccc(F)cc3)c2)c1
inactive: NCI-H23 lung 53.1% | NCI-H226 lung 60.1% | NCI-H322M lung 80.8% | HOP-62 NSCLC 35.6% | NCI-H460 lung 45.8% | HOP-92 NSCLC 57.4% | NCI-H522 lung 51.8% | A549/ATCC NSCLC 30.5% | 786-0 renal 38.2% | COLO 205 colon 31.7%

O=C(O)C1CCC(=O)N1C(=O)OCc1ccccc1 (stereo not given)
inactive: NCI-H23 lung 93.7% | NCI-H226 lung 94.1% | NCI-H322M lung 94% | HOP-62 NSCLC 94.2% | NCI-H460 lung 106% | HOP-92 NSCLC 98.7% | NCI-H522 lung 92.8% | A549/ATCC NSCLC 96.7% | 786-0 renal 93% | COLO 205 colon 124%

FC(F)(F)c1cc(Nc2ccc3cc(OCCCN4CCOCC4)ccc3n2)ccc1Cl
inactive: NCI-H23 lung 36% | NCI-H226 lung 68.2% | NCI-H322M lung 66.4% | HOP-62 NSCLC 12.3% | HOP-92 NSCLC 26.1% | A549/ATCC NSCLC 28.3%
active: NCI-H460 lung 6.76% | NCI-H522 lung -22.1% | 786-0 renal -64.5% | COLO 205 colon -69.3%

O=C(NCCCNc1cc(-c2cn(-c3ccccc3)nc2-c2cccc(O)c2)ccn1)c1ccc(F)cc1
inactive: NCI-H23 lung 42% | NCI-H226 lung 58.9% | NCI-H322M lung 62.8% | HOP-62 NSCLC 26.2% | NCI-H460 lung 27.9% | HOP-92 NSCLC 14.4% | A549/ATCC NSCLC 16.1%
active: NCI-H522 lung 9.35% | 786-0 renal -49.4% | COLO 205 colon -59.1%

Cc1ccc(C2SCC(=O)N2Cc2ccccc2)cc1 (stereo not given)
inactive: NCI-H23 lung 100% | NCI-H226 lung 96% | NCI-H322M lung 95.6% | HOP-62 NSCLC 104% | NCI-H460 lung 115% | HOP-92 NSCLC 81.7% | NCI-H522 lung 83.6% | A549/ATCC NSCLC 102% | 786-0 renal 89.2% | COLO 205 colon 109%

COc1cc(/C=C/C(=O)c2ccc(Nc3nc(Nc4ccc(F)cc4)nc(Nc4ccc(Cl)cc4)n3)cc2)cc(OC)c1OC
inactive: NCI-H23 lung 26.3% | NCI-H226 lung 61.1% | NCI-H322M lung 99.6% | HOP-62 NSCLC 82.1% | NCI-H460 lung 55.1% | HOP-92 NSCLC 38% | NCI-H522 lung 62.2% | A549/ATCC NSCLC 53.1% | 786-0 renal 66.4% | COLO 205 colon 78.5%

N#Cc1nc(C#N)c(Sc2ccccc2)c(Sc2ccccc2)c1Sc1ccccc1
inactive: NCI-H322M lung 23.9%
active: NCI-H23 lung -42.1% | NCI-H226 lung 3.05% | HOP-62 NSCLC -46% | NCI-H460 lung -44.7% | HOP-92 NSCLC -31.7% | NCI-H522 lung -67.2% | A549/ATCC NSCLC 3.65% | 786-0 renal -55.9% | COLO 205 colon -88.2%

COc1cccc(Nc2nccc(Nc3ccc4[nH]ncc4c3)n2)c1
active: NCI-H23 lung -29.1% | NCI-H226 lung -17.3% | NCI-H322M lung 7.17% | HOP-62 NSCLC -11.4% | NCI-H460 lung -68.1% | HOP-92 NSCLC -11.2% | NCI-H522 lung -68.4% | A549/ATCC NSCLC -68.3% | 786-0 renal -12.5% | COLO 205 colon -88.4%

CC(C)CC(NC(=O)CN(Cc1ccccc1)S(C)(=O)=O)C(=O)O (stereo not given)
inactive: NCI-H23 lung 93.1% | NCI-H226 lung 104% | NCI-H322M lung 93.8% | HOP-62 NSCLC 96% | NCI-H460 lung 98.7% | NCI-H522 lung 103% | A549/ATCC NSCLC 96.5% | 786-0 renal 93.6% | COLO 205 colon 112%
active: HOP-92 NSCLC -0.442%
